G9a inh – blocks human histone lysine methyltransferase G9a; Potency, µM (doses to about 102 µM), without a hit: top-dose activity, negative = inhibition, usual class: inhibitors; 350,000 compounds, 8.8% hits; AID 504332; G9a H3K9 monomethylation, AlphaScreen, 2 h; also: % is scaled to controls: 0 for no effect and ±100 for the full control effect; nearly all actives have a fitted effect of over 75% in size
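Chemiluminescent proximity detection of H3K9 monomethylation, read after 10 min bead incubation in the dark. Reaction: 20 nM G9a, 500 nM biotin-H3K9 peptide, 20 uM SAM cofactor, 2 h, room temperature, following 15 min enzyme-compound preincubation.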
PLK1 PBD block – blocks phosphopeptide binding to human PLK1 polo-box domain | Potency, µM, for the others: max response, negative = inhibition, actives largely listed as inhibitors | Plk1 PBD binding of FITC phosphopeptide, fluorescence polarization | 360,000 compounds, 2.8% hits | AID 720504; also: series mostly up to about 57 µM; % is scaled to controls: 0 for no effect and ±100 for the full control effect; nearly all actives have a fitted effect of over 65% in size
BAZ2B inh – inhibitors of human BAZ2B bromodomain. 360,000 compounds, 4.4% hits. AID 504333. Potency, µM (doses to about 114 µM), for the others: at the highest dose activity change, negative = inhibition, hits mostly inhibitors. Q9UIF8. AlphaScreen BAZ2B-H3K14Ac peptide displacement; also: % is scaled to controls: 0 for no effect and ±100 for the full control effect; nearly all actives have a fitted effect of over 60% in size
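AlphaScreen displacement of biotin-H3(5-23)K14Ac peptide (50 nM final) from BAZ2B (50 nM final) in PBS pH 7.4, 0.01% Tween-20; complex preformed 30 min RT, then compounds (top 110 uM) 30 min RT, beads 20 min dark.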
HP1b binding inh – inhibitors of HP1-beta chromodomain binding to methylated histone tails; 390,000 compounds, 0.56% hits; AlphaScreen HP1-beta / biotin-H3K9me3 peptide binding; Potency, µM (titrated, usually from 114 µM), for the others: top-dose activity change, negative = inhibition, usual class: inhibitors; also: nearly all actives have a fitted effect of over 70% in size
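Compound inhibition of the preformed complex between 50 nM HP1-beta and 50 nM biotinylated H3K9me3 peptide was read by AlphaScreen. Buffer was PBS pH 7.4 with 0.01% Tween-20. Incubations ran 30 min at room temperature, with 10 ug/mL donor/acceptor beads.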
JMJD2A Tudor inh – inhibitors of human JMJD2A Tudor domain; O75164; AlphaScreen JMJD2A-Tudor / H3K4me3 peptide binding; Potency, µM (top dose mostly 114 µM), for inactives: at the highest dose activity change, negative = inhibition, usual class: inhibitors; 390,000 compounds, 4.4% hits; also: % is scaled to controls: 0 for no effect and ±100 for the full control effect; nearly all actives have a fitted effect of over 50% in size
ALOX12 inh – ALOX12 (human) lipoxygenase inhibition; Potency, µM (doses to about 108 µM), without a hit: top-dose activity change, negative = inhibition, most hits filed as inhibitors; AID 1671190; P18054; 580,000 compounds, 1.1% hits; purified 12hLO, xylenol orange hydroperoxide absorbance; also: % is scaled to controls: 0 for no effect and ±100 for the full control effect
Target sequence (P18054 whole entry, looked up): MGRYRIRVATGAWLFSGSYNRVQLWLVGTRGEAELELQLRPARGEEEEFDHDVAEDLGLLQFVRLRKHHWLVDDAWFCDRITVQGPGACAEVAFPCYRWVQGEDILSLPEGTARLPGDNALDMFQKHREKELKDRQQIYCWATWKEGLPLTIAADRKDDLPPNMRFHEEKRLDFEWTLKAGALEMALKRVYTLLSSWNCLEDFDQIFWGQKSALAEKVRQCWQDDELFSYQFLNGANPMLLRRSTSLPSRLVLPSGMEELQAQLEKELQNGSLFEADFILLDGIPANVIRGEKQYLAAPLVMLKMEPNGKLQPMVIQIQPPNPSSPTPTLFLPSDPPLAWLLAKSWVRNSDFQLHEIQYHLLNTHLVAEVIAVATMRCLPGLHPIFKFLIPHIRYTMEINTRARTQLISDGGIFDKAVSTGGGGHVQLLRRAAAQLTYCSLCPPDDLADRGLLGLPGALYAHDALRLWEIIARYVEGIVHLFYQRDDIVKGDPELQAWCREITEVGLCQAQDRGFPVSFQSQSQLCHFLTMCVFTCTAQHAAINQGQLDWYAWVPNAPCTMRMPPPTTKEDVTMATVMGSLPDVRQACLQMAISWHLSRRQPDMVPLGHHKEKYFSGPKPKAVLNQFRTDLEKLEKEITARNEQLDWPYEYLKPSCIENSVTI
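Purified human 12hLO at 150 nM in 25 mM Hepes, 0.01% Triton X-100, pH 7.0, preincubated 15 min at room temperature with compound. Reaction started with 40 uM arachidonic acid, 30 min at room temperature. Hydroperoxide measured by Fe-xylenol orange, 573/405 nm absorbance ratio.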
* marks the source's active call; other numbers are inactive results; ? = inconclusive; nt = no result given; [ ] = remark or other dose. The list is not random: actives were taken first. Their share in the collection is about 9%. Calls follow the shape of the dose curve; as a rule, active = well fitted curve in the direction sought with a large enough effect; inconclusive = small, poorly fitted or top-dose-only effect, or another doubt; inactive = no such curve, though single readings can be large; an effect the other way counts as inactive or inconclusive. Potency is read from the fitted curve at half-maximal effect.

SMILES | G9a inh | PLK1 PBD block | BAZ2B inh | HP1b binding inh | JMJD2A Tudor inh | ALOX12 inh
Nc1nc2sc3c(c2cc1C(=O)N1CCOCC1)CCCC3 | ? | -3.0% | -38.9% | 6.1% | 14.1µM* | ?
COc1ccc(Nc2nc(-c3sc(NC(C)=O)nc3C)cs2)cc1 | 39.8µM* | nt | 5.9% | nt | nt | nt
CN(C)c1nc(NCCNS(=O)(=O)c2ccc(Cl)cc2)ncc1F | nt | nt | nt | nt | nt | 59.6%
O=C(O)C1(Nc2ccc(Cl)cc2)CCCC1 | nt | 1.2% | nt | 14.0%[57 µM] | -6.2% | -19.8%
CCOc1ccccc1NC(=O)C(C)Sc1nc(-c2ccccc2)c(C#N)c(=O)[nH]1 (stereo not drawn) | -23.1%[59 µM] | nt | -23.9% | 11.8% | -27.5% | ?
Cc1ccc(C(CNC(=O)c2cc3ccccc3oc2=O)N2CCC(C)CC2)o1 (stereo not drawn) | nt | nt | nt | nt | nt | -3.1%
Cc1cccc(C)c1NC(=O)C1c2ccccc2Oc2ccccc21 | 20.6%[59 µM] | 9.8% | -2.7% | 22.1% | -19.9% | 0.7%
O=C(C1CC1)N1CCC(C(O)(c2ccccc2)c2ccccc2)CC1 | -21.4%[59 µM] | -6.7% | -2.9% | 17.2% | 27.8% | -13.4%
CN(C(=O)COC(=O)c1ccc(F)cc1)c1ccccc1 | nt | nt | nt | nt | nt | -4.9%
CC(=O)Nc1ccc2nc3c(=O)n(C)c(=O)n(C)c3nc2c1 | 39.8µM* | ? | ? | -8.6% | 79.4µM* | 347.7%
COc1ccc(C(=O)NCc2ccc3c(c2)OCO3)c(OC)c1 | nt | 26.7µM* | -2.5% | -3.1% | ? | 11.0%
Cc1ccccc1-c1ccc2ncnc(N3CCNCC3)c2c1 | 2.6%[0.501 µM] | nt | nt | nt | nt | ?
CC(=O)N1c2ccccc2C(=O)C1N1CCCCC1 (stereo not drawn) | 50.1µM* | -9.6% | 4.0% | 45.3% | -7.5% | 237.5%
CC(C)Cc1ccc(S(=O)(=O)N2C[C@@H](F)C[C@H]2C(=O)N2CCc3ccccc3C2)cc1 | nt | nt | nt | nt | nt | 33.7%
Cc1cc(C)c2cc3c(N)c(C(=O)N4CCc5ccccc5C4)sc3nc2c1 | 10µM* | -2.1% | 2.7% | 14.9% | -15.7% | -62.1%
OC[C@@H]1CN(Cc2cccc3ccccc23)C[C@H](n2cnc3c(NCc4ccco4)ncnc32)O1 | nt | -7.1% | nt | nt | nt | 35.5µM*
CCN1CCN(C(C)C(=O)Nc2c(C)n(C)n(-c3ccccc3)c2=O)CC1 (stereo not drawn) | 11.2µM* | -4.1% | 50.1µM* | ? | 7.94µM* | ?
CCOc1ccc(C(C(=O)NC2CCCCC2)N(C(=O)c2ccccn2)c2cccnc2)cc1 (stereo not drawn) | 2.8% | -13.1% | -15.7% | 19.6% | -14.4% | -1.2%
S=c1[nH]nc(COc2ccc(Cl)cc2)n1Cc1ccccc1 | ? | -17.8% | -17.4% | 22.8% | -17.9% | -4.6%
COc1cc(=O)n2c(-c3ccccc3)csc2n1 | -15.2%[59 µM] | ? | -7.2% | 62.4% | -3.8%[11.4 µM] | -13.6%[57.4 µM]
O=C(NCCc1c[nH]c2ccccc12)[C@@H]1C[C@H]1[C@@H](NP(=O)(c1ccccc1)c1ccccc1)c1ccccc1 | 79.4µM* | nt | ? | nt | nt | nt
Cc1ccccc1C(=O)N1CCC(C(=O)Nc2ccccc2N2CCCC2)CC1 | 50.1µM* | -3.9% | 1.5% | -4.4% | -28.2% | -1.7%
CCOC(=O)N1CCC(NC(=O)c2cnn(-c3ccc(C)cc3)c2C2CCN(C(=O)OC(C)(C)C)CC2)CC1 | -29.4%[59 µM] | nt | 5.1%[57.1 µM] | 40.7% | -9.7% | 0.0%
CCCc1nc(SCC(=O)c2ccc3c(c2)NC(=O)CO3)[nH]c(=O)c1CC | nt | 18.9µM* | nt | -16.2%[57 µM] | ? | 0.0%
CSc1nc(-c2ccco2)cc(C(F)(F)F)c1C#N | 25.1µM* | 16.8µM* | 13.1% | -7.1% | -2.4%[57.1 µM] | ?

Source: PubChem
